Pf growth 96h: Primary qHTS for delayed death inhibitors of the malarial parasite plastid, 96 hour incubation. Potency, µM (doses to about 28.7 µM), usual class: inhibitors. 6.9% of 320,000 active. P. falciparum luciferase reporter growth, 96 h
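Luminescence readout: decreased luciferase signal marks inhibited growth of reporter-expressing P. falciparum in infected red cells (2% hematocrit, 0.05% parasitemia final), exposed to compound two generations (96 h, 37 C, 5% CO2).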
RE007 growth inh: qHTS Assay for Inhibitors of the HIV-1 protein Vpr | Potency, µM (titrated, usually from 92.2 µM), actives largely listed as inhibitors | S. pombe RE007 Vpr strain, BacTiter-Glo ATP luminescence, 24 h | 0.21% of 360,000 active; active = well fitted falling curve with a large enough effect; inconclusive = small, poorly fitted or top-dose-only effect; inactive = no such curve, though single readings can be large or run the other way; also: nearly all actives have a fitted effect of over 50% in size
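Fission yeast strain RE007, carrying one chromosomally integrated HIV-1 vpr copy, was seeded at OD 0.01 in PMG+AL medium with 23 nL pinned compound. After 24 h at 30 °C and 99% humidity, viability was read by BacTiter-Glo luminescence.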
SARS PLP yeast: qHTS of Yeast-based Assay for SARS-CoV PLP; S. cerevisiae expressing SARS-CoV PLpro, growth rescue; Potency, µM (top dose mostly 32.9 µM), hits mostly activators; 0.19% of 330,000 active; AID 485353, 2010; calls by dose curve; also: nearly all actives have a fitted effect of over 55% in size
Pf growth 48h: Primary qHTS for delayed death inhibitors of the malarial parasite plastid, 48 hour incubation; P. falciparum luciferase growth in erythrocytes, 48 h; Potency, µM (highest dose often 28.7 µM), hits mostly inhibitors; 5.9% of 310,000 active; AID 504832, 2011
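A one-generation exposure of luciferase-tagged malaria parasites in RPMI 1640/Albumax erythrocyte culture, 37 C and 5% CO2. Inhibition is inferred from decreased luminescence after adding detection reagent.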
NS1 function inh: qHTS Assay for Inhibitors of Influenza NS1 Protein Function | Potency, µM (titrated, usually from 46.1 µM) | 0.4% of 270,000 active; calls by dose curve; also: actives are rising curves; nearly all actives have a fitted effect of over 50% in size
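A cell-based growth assay was used: compounds that relieve NS1-induced slow growth of budding yeast raise OD600. Assay medium was yeast nitrogen base with ammonium sulphate and -URA supplement, pH 6.0, with 2% galactose.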
Hits are given with their value; i = inactive; ? = inconclusive; nt = not tested or not shown; [ ] = another dose, or the depositor's remark. Sampled rows, rich in hits. Any-hit rate of the full collection: about 9.5%. Unless noted, calls follow the shape of the dose curve; as a rule, active = well fitted inhibition curve with a large enough effect; inconclusive = small, poorly fitted or top-dose-only effect, or another doubt; inactive = no such curve, though single readings can be large or run the other way.

SMILES | Pf growth 96h | RE007 growth inh | SARS PLP yeast | Pf growth 48h | NS1 function inh
COc1cccc2c1NC(C(=O)O)C1CC=CC21 (stereo not drawn) | i | i | i | i | i
Cc1ccc(Cl)cc1-c1cc(C(=O)NCc2cc(C(F)(F)F)cc(C(F)(F)F)c2)[nH]n1 | nt | i | nt | nt | nt
COc1cc(CN2CCCCC2)cc2cc(C(=O)O)c(=O)oc12 | nt | nt | nt | nt | i
Cc1cc(C(=O)CSc2nc3ccc(Cl)cc3[nH]2)c(C)n1Cc1ccco1 | nt | i | nt | nt | nt
Cn1ncc2c(Nc3cccc(Cl)c3)nc(Nc3cccc(Cl)c3)nc21 | 2.9µM | ? | i | 1.7µM | i
CCOC(=O)c1cnn(CCOC(=O)Cc2cccs2)c1NC(=O)Cc1cccs1 | 9.3µM | i | i | i | i
COc1ccccc1NS(=O)(=O)c1cccc(C(=O)NCC(c2ccco2)N2CCCCC2)c1 (stereo not drawn) | ? | i | i | 5.2µM | nt
Cc1ccc(CSCc2ccc(C(=O)NC3CC3)o2)cc1 | ? | i | i | 1.2µM | i
COC(=O)[C@H]1[C@H](C(=O)OC)[C@@H](C(=O)OC)N(c2ccc(OC)cc2)[C@@H]1C(=O)OC | i | i | i | i | i
CCOC(=O)c1nnn(-c2nonc2N)c1CS(=O)(=O)c1ccccc1 | 12µM | i | i | i | i
COc1ccc2oc(=N)c(-c3nnc4n3CCCCC4)cc2c1 | nt | i[3.69 µM] | i | i | i
COc1ccc(OC)c(N(CC(=O)NCCSCc2ccco2)S(=O)(=O)c2ccccc2)c1 | ? | i | i | ? | i
O=C(Nc1ccccc1-c1nnc(SCc2ccc(Cl)cc2Cl)o1)c1ccccc1 | 2.33µM | i | i | i | i
CCOCCCNC(=S)N1CCN(Cc2ccc3c(c2)OCO3)CC1 | i | i | i | i | i
COc1cc(Cl)c(C)cc1NC(=O)CC1CCCC1 | ? | i | i | i | i
CN(C)CC1CC/C(=C\c2ccc(O)cc2)C1=O (stereo not drawn) | nt | 11µM | nt | nt | nt
COc1cc(NC(=O)C2CC(c3c(F)cccc3Cl)=NO2)c(OC)cc1Cl (stereo not drawn) | 10µM | i | i | i | i
Cc1ccc(O)c(Cc2cc(C)cc(Cc3cc(C)ccc3O)c2O)c1 | nt | i | nt | nt | nt
CCCN(C(=O)c1c(CC)noc1C)c1c(N)n(Cc2ccccc2)c(=O)[nH]c1=O | i | i | i | i | nt
COC(=O)CC1C(=O)NCCN1C(=O)CSc1nnc(Nc2ccc(C)cc2)s1 (stereo not drawn) | 7.4µM | i | i | nt | i
CC(=O)NS(=O)(=O)c1ccc(NC(=O)c2cc(-c3ccc(C)c(C)c3)nc3ccccc23)cc1 | ? | i | i | i | i
COc1ccccc1OCCNC(=O)c1ccccc1C | nt | i | i | i | i
O=C(/C=C/[C@H]1O[C@@H](n2ccc(=O)[nH]c2=O)[C@H](O)[C@@H]1O)NCc1cccc2ccccc12 | nt | i | nt | nt | nt
CCOc1ccccc1C(=O)Nc1ccc(S(=O)(=O)Nc2nccc(C)n2)cc1 | 13µM | i | i | i | i
CCOC(=O)c1ccc(OC)c(OC)c1Cl | i | i | i | i | i
SMILES | Pf growth 96h | RE007 growth inh | SARS PLP yeast | Pf growth 48h | NS1 function inh
Cc1ccc(NS(=O)(=O)c2ccc(C(=O)N3CCC3)cc2)cc1 | i | i | i | ? | nt
COc1ccc(CCN(Cc2nc3ccccc3c(=O)[nH]2)C(=O)c2ccco2)cc1 | i | i | i | ? | i
Cc1ccc(CNC(=O)CNS(=O)(=O)c2ccc3c(c2)C(C)(C)C(=O)N3C)cc1 | i | i | i | i | i
N#Cc1cn(CCOc2ccccc2F)c2ccccc12 | nt | i | i | 2.94µM | i
CCOc1ccc(C(C(=O)NCC2CCCO2)N(C(=O)c2snc(C(N)=O)c2N)c2cccc(F)c2)cc1 (stereo not drawn) | i | i | i | 13.1µM | i
Cn1c(=O)[nH]c(=O)c2c1nc(SCC(=O)Nc1ccccc1)n2Cc1ccccc1 | 9.28µM | i | i | 11.7µM | i
COCC1CCN(Cc2c(C(=O)N3CCOCC3)nc3c(C)cccn23)C1 (stereo not drawn) | nt | i | nt | nt | nt
O=C(C1CCCN(C2CC(=O)N(c3ccc(F)cc3)C2=O)C1)N1CCCC1 (stereo not drawn) | i | 45µM | i | i | i
CCc1ccc(NC(=O)c2noc3c2CCCCC3)cc1 | 3.7µM | i | i | i | i
Cc1ccc2[nH]c3c(N4CCCCCC4)ncnc3c2c1 | ? | nt | i | 2.62µM | i
Cc1c(C(=O)N(C)CC(=O)Nc2cccc(F)c2)oc2c(Cl)cccc12 | 1.5µM | i | i | 2.6µM | nt
Cc1ccc(Nc2nnc(SCC(=O)c3ccc(Br)s3)s2)c(C)c1 | 1.04µM | i | i | i | ?
O=C(Nc1ccc([N+](=O)[O-])cc1NC(=O)c1ccccc1)c1ccccc1 | nt | i | nt | nt | nt
CC(=O)Cn1c(N2CCC(Cc3ccccc3)CC2)nc2c1c(=O)[nH]c(=O)n2C | ? | i | i | i | i
Cc1ccc(N=Nc2ccc(O)c3ncccc23)cc1C | ? | i | i | ? | nt
COc1ccc(N(CC(=O)NCCC2=CCCCC2)S(=O)(=O)c2ccccc2F)cc1 | 10.4µM | i | i | ? | i
CC(=O)N(CCc1cccc(C)c1)Cc1cc2ccc(C)cc2[nH]c1=O | 0.074µM | i | i | i | i
Cc1c(C#N)c2ccccc2n1CCOc1ccccc1F | 2.94µM | i | i | 1.17µM | i
CNc1cncc(-c2ccoc2)n1 | nt | i | nt | nt | nt
C=CCN(c1ccccc1)S(=O)(=O)c1cccc(C(=O)Nc2ccc(N3CCOCC3)cc2)c1 | ? | i | i | i | nt
CC(=O)N1CC(C)Oc2ccc(S(=O)(=O)NC(CC(=O)O)c3cc(C)ccc3C)cc21 (stereo not drawn) | 12µM | i | i | i | ?
CN(C)c1ccc(/C=N/NC(=O)CN(c2cccc(Cl)c2)S(C)(=O)=O)cc1Br | nt | i | i | 13µM | i

High-throughput results: PubChem, National Center for Advancing Translational Sciences (NCATS)
